Experiments:
Experiment in all cases: PBM binding z-score (relative to random genomic background probes); higher = stronger binding; sequences stand for … in GC…GCGATTGACAGCGTAGAATGAAGG
[1] = system: FXR:RXRa (NR concentration 270 nM, RXRa partner concentration 90 nM)
Method in brief: (§1)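 Random background probes are the reference for binding z-scores. These scores derive from regression-normalized fluorescence on custom Agilent 4×180K protein-binding microarrays incubated 1 h with ligand-free nuclear receptor dimers. Binding was detected with antibodies against each partner (one per run).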

[2] = system: LXRa:RXRa (NR concentration 270 nM, RXRa partner concentration 90 nM)
Method in brief: as §1

[3] = system: LXRa homodimer (NR concentration 270 nM)
Method in brief: as §1

[4] = system: LXRb:RXRa (NR concentration 270 nM, RXRa partner concentration 90 nM)
Method in brief: as §1

[5] = system: LXRb homodimer (NR concentration 270 nM)
Method in brief: as §1

[6] = system: PPARa:RXRa (NR concentration 270 nM, RXRa partner concentration 90 nM)
Method in brief: as §1

[7] = system: PPARg:RXRa (NR concentration 180 nM, RXRa partner concentration 90 nM)
Method in brief: as §1

[8] = system: PPARg:RXRa 270nM:90nM, anti-RXR (NR concentration 270 nM, RXRa partner concentration 90 nM)
Method in brief: as §1

[9] = system: PPARg:RXRa 30nM:10nM, anti-RXR (NR concentration 30 nM, RXRa partner concentration 10 nM)
Method in brief: as §1

[10] = system: PPARg:RXRa 90nM:30nM, anti-RXR (NR concentration 90 nM, RXRa partner concentration 30 nM)
Method in brief: as §1

[11] = system: PPARg:RXRa DBDmut IVT, anti-RXR (DBD mutation: RXRa K156A/R161A, NR concentration 270 nM, RXRa partner concentration 90 nM)
Method in brief: as §1

[12] = system: PPARg:RXRa IVT, anti-PPARg (NR concentration 270 nM, RXRa partner concentration 90 nM)
Method in brief: as §1

[13] = system: PPARg DBDmut IVT, anti-PPARg (DBD mutation: PPARg1 K132A/R137A, NR concentration 270 nM)
Method in brief: as §1

[14] = system: PPARg homodimer (NR concentration 180 nM)
Method in brief: as §1

[15] = system: PXR:RXRa (NR concentration 270 nM, RXRa partner concentration 90 nM)
Method in brief: as §1

[16] = system: PXR homodimer (NR concentration 270 nM)
Method in brief: as §1

[17] = system: RARa:RXR (NR concentration 270 nM, RXRa partner concentration 90 nM)
Method in brief: as §1

[18] = system: RARa homodimer (NR concentration 270 nM)
Method in brief: as §1

[19] = system: RARb:RXRa (NR concentration 270 nM, RXRa partner concentration 90 nM)
Method in brief: as §1

Sequence	PBM binding z-score [1]	PBM binding z-score [2]	PBM binding z-score [3]	PBM binding z-score [4]	PBM binding z-score [5]	PBM binding z-score [6]	PBM binding z-score [7]	PBM binding z-score [8]	PBM binding z-score [9]	PBM binding z-score [10]	PBM binding z-score [11]	PBM binding z-score [12]	PBM binding z-score [13]	PBM binding z-score [14]	PBM binding z-score [15]	PBM binding z-score [16]	PBM binding z-score [17]	PBM binding z-score [18]	PBM binding z-score [19]
CGAACTGGGTCAAAGGACAGTGAAAGGCGACGTA	3.03	1.55	-0.452	1.37	-0.785	5.23	10.1	8.57	7.98	9.33	7.3	7.89	-0.0176	0.919	1.21	-0.282	2.12	-0.262	3.44
CGAACTAGGTCAAAGGACAGAGAAAGGCGACGTA	4.22	2.87	-0.0116	1.9	-0.178	5.58	10.3	8.77	8.15	9.91	8.13	8.31	4.05	1.87	1.26	-0.306	2.31	0.114	3.88
CGAACTAGGTCACCAGGACAGTGGAGAGGTTGGA	4.02	2.46	0.169	1.58	-0.484	5.13	8.7	7.06	4.41	6.57	8.2	8.98	4.11	2.37	1.37	-0.106	2.81	0.103	4.39
AGATGTAGGTTAGGGTCATTCAGAAAGTAGGGAA	5.03	3.88	1.53	4.56	2.05	5.24	7.27	6.27	3.83	5.81	5.84	6.36	2.37	3.93	4.39	3.03	5.13	3.23	3.39
CGAACTAGGTCACCGGGACAGTGAAGAGGTTGGA	4.89	2.78	-0.0882	1.89	-0.502	5.58	9.04	7.34	5.02	7.12	7.85	9.13	0.892	2.28	1.79	-0.271	3.2	0.436	4.33
ATTTGTAGGTTAGGGTCATTCAGAAAGTAGGGAA	5.22	4.68	2.51	4.9	3.24	5.52	6.37	5.83	3.41	5.27	5.45	5.62	3.63	4.01	4.55	3.09	5.22	4.03	3.86
ATATGTAGGTTAGGGTCATACAGAAAGTAGGGAA	4.95	4.24	0.95	4.42	1.32	5.66	8.3	6.82	4.46	6.69	6.63	6.88	2.42	2.62	4.21	1.46	5.03	1.3	3.53
CGAACTCGGTCACCAGGACAGTGAAGAGGTTGGA	0.841	0.683	0.119	-0.176	-1.17	1.76	1.91	1.64	-0.104	0.606	4.23	3.87	-0.647	0.233	0.0316	-0.302	0.493	-0.227	2.69
